Screening results from PubChem.
ERK EGF inh: inhibitors of EGF-stimulated ERK signaling pathway; HEK293-V1b, EGF-stimulated phospho-ERK AlphaScreen; Potency, µM (titrated, usually from 11.5 µM), most hits filed as inhibitors; hit rate 0.41% among 130,000; also: nearly all actives have a fitted effect of over 55% in size
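Phospho-ERK1/2 measured by AlphaScreen (SureFire) after 5 min 25 nM EGF stimulation of V1b-expressing HEK293 cells preincubated 30 min at 37C with titrated compounds; data scaled to DMSO and EGF controls, Hill-fitted AC50.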
IMPase Li cell: cell-permeable IMPase inhibitors with lithium potentiation; CHO-M1 cells, IP1 TR-FRET (IP-One), carbachol + lithium; Potency, µM (titrated, usually from 59.4 µM), hits mostly inhibitors; hit rate 0.35% among 210,000;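 also: IP1 builds up when IMPase is blocked and the TR-FRET signal falls; nearly all actives have a fitted effect of over 50% in size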
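CHO cells stably expressing M1 receptor (2000/well, cultured 16–30 h) treated 30 min at 37C with compound plus low lithium. Cytosolic IP1 by TR-FRET (665/620 ratio and 620 channel) after 10 min lysis; AC50 by Hill fit.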
HttQ103 aggreg: inhibitors of mutant huntingtin aggregate formation in PC12 cells. PC12 HttQ103-GFP aggregates, Acumen cytometry, 40 h. Potency, µM (titrated, usually from 46.1 µM), actives largely listed as inhibitors. hit rate 1.1% among 220,000; also: nearly all actives have a fitted effect of over 60% in size
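Read-out: GFP aggregate count by laser scanning cytometer (488 nm excitation, 500-530 nm emission, 1–25 µm objects >6 SD above background). Cells: PC12, inducible HTTex1-Q103-GFP, 100 nM tebufenozide; compounds titrated.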
HTT cytoprotect: cytoprotection in Huntington HTT-Q103 PC12 cell model; PC12 HTT-Q103 induced, cytoprotection, ATP luminescence, 40 h; Potency, µM (highest dose often 56.4 µM), usual class: activators; hit rate 0.14% among 230,000; also: nearly all actives have a fitted effect of over 45% in size
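Quantitative HTS on tebufenozide-induced (100 nM) PC12 cells expressing HTTQ103 exon 1–GFP; compounds tested as a concentration series; survival measured via cellular ATP.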
NPSR antag: neuropeptide S receptor (human) antagonism, cAMP; Q6W5P4; CHO-NPSR cells, cAMP TR-FRET, antagonist mode; Potency, µM (doses to about 38.3 µM), hits mostly inhibitors; hit rate 1% among 220,000; AID 1461; also: nearly all actives have a fitted effect of over 50% in size
Target sequence (Q6W5P4 whole entry, looked up): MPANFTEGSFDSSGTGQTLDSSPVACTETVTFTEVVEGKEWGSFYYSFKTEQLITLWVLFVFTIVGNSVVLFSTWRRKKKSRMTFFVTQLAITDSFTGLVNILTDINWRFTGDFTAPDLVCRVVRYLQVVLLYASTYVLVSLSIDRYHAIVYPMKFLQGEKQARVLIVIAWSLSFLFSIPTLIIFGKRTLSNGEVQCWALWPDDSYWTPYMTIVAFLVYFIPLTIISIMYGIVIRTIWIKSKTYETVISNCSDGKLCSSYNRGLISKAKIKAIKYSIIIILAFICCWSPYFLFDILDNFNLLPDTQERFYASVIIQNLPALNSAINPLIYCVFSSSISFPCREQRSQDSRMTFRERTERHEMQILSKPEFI
Numbers stand for hits; 0 = inactive; ? = inconclusive; - = not tested or not shown; ! = not confirmed by another sample; [ ] = dose if it differs, or a comment. Only some compounds are listed: those with a hit (about 1.9% of all), similar ones and a draw of the others. Calls follow the shape of the dose curve; as a rule, active = well fitted curve in the direction sought with a large enough effect; inconclusive = small, poorly fitted or top-dose-only effect, or another doubt; inactive = no such curve, though single readings can be large; an effect the other way counts as inactive or inconclusive.

SMILES | ERK EGF inh | IMPase Li cell | HttQ103 aggreg | HTT cytoprotect | NPSR antag
O=[N+]([O-])/C=C/c1cn(Cc2ccccc2)c2ccccc12 | - | 0 | ? | 0 | 10µM
Cc1cc(Cl)ccc1OCC(=O)N1CCCN(C(=O)COc2ccc(Cl)cc2C)CC1 | 32µM | 0 | ? | 0[10 µM] | 0
NC(C(=O)O)(c1ccc(P(=O)(O)O)cc1)C1CC1 (centres undefined) | - | 0 | - | 0 | -
Cc1ccc(C2=NOC(=O)/C2=C\C=C\c2ccccc2)cc1 | 32µM | 0 | 0 | 0[10 µM] | 10µM
O=C(Sc1cccc2cccnc12)c1ccc(F)cc1 | 0 | 0 | 10µM | 0[10 µM] | ?
CC(C)(C)C(=O)NC(=S)NNC(=O)c1ccc(-c2ccccc2)cc1 | 0 | 0 | 8.9µM | ? | 0
CCCOc1ccc(C(=O)NNC(=S)NC(C)=O)cc1 | - | 0 | ? | 0 | 0
O=C(Nc1ccccc1)Nc1ccc2nnsc2c1 | 0 | - | 0[9.22 µM] | 0[10 µM] | 0
O=c1c2cccnc2[nH]c(=S)n1Cc1ccccc1 | 0 | 10µM | 0 | 0[10 µM] | 0
CC1CCN(S(=O)(=O)c2cccc(C(=O)N(Cc3ccccc3)c3ccccn3)c2)CC1 | 0 | 0 | 11µM | 0 | ?
Cc1cccc(C)c1OCC(O)CN1CCN(c2ccccn2)CC1 (centres undefined) | 0 | 0 | 0 | 0 | 0
CCOC(=O)c1ccccc1NC(=O)c1cncc(Br)c1 | - | 1.3µM | 0 | 0 | ?
CCN(CC)c1ccc(NC2CC(=O)N(CCc3ccc(OC)cc3)C2=O)cc1 (centres undefined) | 35µM | - | 0[9.22 µM] | 0[10 µM] | 0
CC(C)C[C@@H](CC(=O)N[C@@H](CCC(=O)O)CC(=O)O)NC(=O)[C@@H]1CNCC[C@H]1NC(=O)C[C@H](CCCN)NC(=O)C[C@H](CO)NC(=O)[C@@H]1CNCC[C@H]1N | 0 | 0 | - | 0[1.9 µM] | -
CCN1C(=O)/C(=C2/C=Cc3ccccc3N2C)OC1=S | - | 0 | 0 | 0 | 0
CCNC(=O)[C@@H]1O[C@@H](n2cnc3c(NCc4ccccc4)ncnc32)[C@@H](O)[C@H]1O | - | - | - | 0[1.9 µM] | -
CCOc1ccc(Cl)cc1CN1CCOCC1 | - | 0 | 0 | 0 | 0
Cn1c2ccccc2c2cc(C(=O)NNC(=O)CCl)sc21 | 0 | 0 | 16µM | 0 | 0
CC(=O)Oc1ccc2c(c1)Oc1cc(OC(C)=O)ccc1C21OC(=O)c2ccccc21 | 0 | 0 | 0.32µM | 0[10 µM] | 0
Nc1nc(SCc2ccc([N+](=O)[O-])cc2)c2ncn([C@@H]3O[C@@H](CO)[C@@H](O)[C@H]3O)c2n1 | - | - | - | 0[1.9 µM] | -
Cc1ccccc1-c1cc2c(nn1)-c1ccccc1C2=O | - | 0 | 25µM | 0 | 0
CCOC(=O)c1c(C)n(-c2ccc(C)cc2)c2c(C(C(C)=O)C(=O)O)c(Br)c(O)c(O)c12 (centres undefined) | - | 0 | 13µM | ? | 10µM
COc1ccc(Nc2nc(-c3ccc4c(c3)NC(=O)CO4)cs2)cc1 | 20µM | 0 | ? | 0 | 0
Cc1ccc(C(=O)C(C)N(C(=O)c2ccc(Cl)cc2Cl)N2C(=O)CCCC2=O)cc1 (centres undefined) | 0 | 0 | 11µM | 0[1.9 µM] | 0
Cc1cc(O)c2c(c1)OC1(C)CCC3C(C)(C)CCCC34COC2C14 (centres undefined) | - | - | 0 | 0 | -
SMILES | ERK EGF inh | IMPase Li cell | HttQ103 aggreg | HTT cytoprotect | NPSR antag
Cc1ccccc1-c1n[nH]c(=S)o1 | - | 10µM | 0 | 0 | ?
COc1ccc(CNc2nc(-c3ccc(N(C)C)cc3)nc3ccccc23)c(OC)c1 | - | 0 | - | 0 | -
O=C(/C(=C\c1ccccc1)c1nc2ccccc2[nH]1)c1ccc(Cl)cc1 | 0 | 0 | ? | 0[10 µM] | 10µM
Cn1c(=O)c(-c2ccc(F)cc2)nc2cnc(Oc3ccccc3)nc21 | 0 | 7.9µM | - | 0 | -
CC#N | - | 0 | - | 0 | -
COc1ccccc1-c1n[nH]c(=S)o1 | - | ? | 0 | 0[10 µM] | 0
NC(=O)c1ccsc1NC(=O)c1ccc(S(=O)(=O)N2CCCC2)cc1 | 0 | 0 | 0 | 0 | 2µM
CC#CCN1c2ccccc2[C@]23C[C@@H](C(=O)OC)N(C(=O)CC(C)C)C2=NC(C(=O)OC)=C(C(=O)OC)[C@H]13 | - | 0 | - | 0[10 µM] | -
Cc1cc(N=Nc2ccc(Cl)cc2)cc(CN2CCOCC2)c1O | 16µM | - | 0[9.22 µM] | 0[10 µM] | 0
COc1ccccc1CNc1ncncc1-c1ccccc1OC | - | 0 | - | 0 | -
C[C@@H](NCCc1ccc(O)cc1)[C@@H](O)c1ccc(O)cc1 | 0 | 0 | - | - | 0
C[C@H](N)C(=O)OC(C)(C)Cc1ccc(Cl)cc1 | - | - | - | 0[1.9 µM] | -
C=Cc1c(C)/c2[n-]/c1=C\c1[n-]c(c(CC)c1C)/C=c1\[n-]c3c(c1C)C(=O)C(C(=O)[O-])C=3c1[n-]c(c(C)c1CCC(=O)[O-])\C=2.[Cu].[Na+].[Na+] (centres undefined) | 0 | 0 | 0 | 0 | -
O=C(OCn1ncc(Cl)c(Cl)c1=O)c1ccccc1Cl | - | 0 | ? | 0 | 5µM
O=c1cc2oc3cc(O)c(O)cc3c(-c3ccccc3O)c-2cc1O | ? | - | 0[9.22 µM] | 0[10 µM] | 0[7.67 µM]
CC(C)c1onc(C(=O)NCCc2ccccc2)c1[N+](=O)[O-] | 0 | 0 | 0 | 0 | 0
